# The source made the active and inactive calls. Rule for the calls: active = hit-call score of the fitted dose curve at least 0.9, where 1 is the maximum; inactive = score below 0.9.
# How the values were obtained:
# [1] = read-out: Low-density lipoprotein receptor (LDLR), LDLR (gene 3949); experiment: BSK_CASM3C_LDLR: BioMAP Diversity Plus: CASM3C Assay for Low-density lipoprotein receptor (LDLR) Biomarker Activity (AID 2283045); conditions: primary human coronary artery smooth muscle cells; actives raise or lower the signal;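 note: LDLR protein level on the cell surface quantified by ELISA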
# [2] = read-out: Monocyte Chemoattractant Protein-1 (MCP1), CCL2 (gene 6347); experiment: BSK_CASM3C_MCP1: BioMAP Diversity Plus: CASM3C Assay for Monocyte Chemoattractant Protein-1 (MCP1) Biomarker Activity (AID 2283046); conditions: primary human coronary artery smooth muscle cells; actives raise or lower the signal;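 note: MCP-1 level quantified by ELISA 24 h after dosing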
# [3] = BSK_CASM3C_Proliferation: Cell Proliferation Assessment in the BioMAP Diversity Plus: CASM3C Assay (AID 2283047); conditions: primary human coronary artery smooth muscle cells;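 note: sulforhodamine B total protein stain as relative cell number at 560 nm; sub-confluent cells exposed 48 h before staining; fitted both ways against DMSO so gain or loss of cell number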
# [4] = read-out: Monokine induced gamma interferon (MIG), CXCL9 (gene 4283); experiment: BSK_CASM3C_MIG: BioMAP Diversity Plus: CASM3C Assay for Monokine induced gamma interferon (MIG) Biomarker Activity (AID 2283048); conditions: primary human coronary artery smooth muscle cells; actives raise or lower the signal;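 note: MIG protein level measured by ELISA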
# [5] = read-out: serum amyloid A (SAA), SAA1 (gene 6288); experiment: BSK_CASM3C_SAA: BioMAP Diversity Plus: CASM3C Assay for serum amyloid A (SAA) Biomarker Activity (AID 2283049); conditions: primary human coronary artery smooth muscle cells; actives raise or lower the signal;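 note: SAA protein level quantified by ELISA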
# [6] = BSK_CASM3C_SRB: Viability Assessment in the BioMAP Diversity Plus: CASM3C Assay (AID 2283050); conditions: primary human coronary artery smooth muscle cells;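 note: cells exposed to compound for 24 h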
# [7] = read-out: Thrombomodulin, THBD (gene 7056); experiment: BSK_CASM3C_Thrombomodulin: BioMAP Diversity Plus: CASM3C Assay for Thrombomodulin Biomarker Activity (AID 2283051); conditions: primary human coronary artery smooth muscle cells; actives raise or lower the signal;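 note: thrombomodulin protein level measured by ELISA 24 h after dosing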
# [8] = read-out: Tissue Factor, F3 (gene 2152); experiment: BSK_CASM3C_TissueFactor: BioMAP Diversity Plus: CASM3C Assay for Tissue Factor Biomarker Activity (AID 2283052); conditions: primary human coronary artery smooth muscle cells; actives raise or lower the signal;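 note: cell surface tissue factor protein level read by ELISA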
# [9] = read-out: Interferon-gamma inducible Protein 10 (IP10), CXCL10 (gene 3627); experiment: BSK_hDFCGF_IP10: BioMAP Diversity Plus: hDFCGF Assay for Interferon-gamma inducible Protein 10 (IP10) Biomarker Activity (AID 2283053); conditions: primary human foreskin fibroblasts; actives raise or lower the signal
# How it was run: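 IP-10 levels, quantified by ELISA, are taken from human foreskin fibroblast cultures 24 h after chemical treatment, with DMSO serving as negative control and baseline for bidirectional analysis.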
# [10] = read-out: Urokinase-type plasminogen activator receptor (uPAR), PLAUR (gene 5329); experiment: BSK_CASM3C_uPAR: BioMAP Diversity Plus: CASM3C Assay for Urokinase-type plasminogen activator receptor (uPAR) Biomarker Activity (AID 2283054); conditions: primary human coronary artery smooth muscle cells; actives raise or lower the signal;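 note: cell-surface uPAR protein level quantified by ELISA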
# [11] = read-out: Vascular cell adhesion molecule 1 (VCAM1), VCAM1 (gene 7412); experiment: BSK_CASM3C_VCAM1: BioMAP Diversity Plus: CASM3C Assay for Vascular cell adhesion molecule 1 (VCAM1) Biomarker Activity (AID 2283055); conditions: primary human coronary artery smooth muscle cells; actives raise or lower the signal;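 note: VCAM-1 protein level quantified by ELISA on the cells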
# [12] = read-out: Collagen III, COL3A1 (gene 1281); experiment: BSK_hDFCGF_CollagenIII: BioMAP Diversity Plus: hDFCGF Assay for Collagen III Biomarker Activity (AID 2283056); conditions: primary human foreskin fibroblasts; actives raise or lower the signal
# How it was run: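 Human foreskin fibroblast primary cultures sampled 24 h after dosing; Collagen III quantified by ELISA. Signal fitted bidirectionally against DMSO baseline.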
# [13] = read-out: Epidermal growth factor receptor (EGFR), EGFR (gene 1956); experiment: BSK_hDFCGF_EGFR: BioMAP Diversity Plus: hDFCGF Assay for Epidermal growth factor receptor (EGFR) Biomarker Activity (AID 2283057); conditions: primary human foreskin fibroblasts; actives raise or lower the signal
# How it was run: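 Measured by ELISA: EGFR levels on primary human foreskin fibroblasts 24 h after chemical treatment, analysed relative to DMSO with bidirectional fitting.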
# [14] = read-out: Interleukin-8 (IL8), CXCL8 (gene 3576); experiment: BSK_hDFCGF_IL8: BioMAP Diversity Plus: hDFCGF Assay for Interleukin-8 (IL8) Biomarker Activity (AID 2283058); conditions: primary human foreskin fibroblasts; actives raise or lower the signal
# How it was run: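 Primary human foreskin fibroblasts (hDFCGF system) dosed with chemical; IL-8 measured by ELISA 24 hours later. Bidirectional curve fitting relative to DMSO baseline; cytotoxicity tracked in parallel cultures by SRB total protein staining.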
# [15] = BSK_hDFCGF_Proliferation: Cell Proliferation Assessment in the BioMAP Diversity Plus: hDFCGF Assay (AID 2283059); conditions: primary human foreskin fibroblasts;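 note: curves fitted for both rise and fall of signal versus DMSO baseline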
# How it was run: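 Primary human foreskin fibroblasts, sub-confluent; […]; 10% TCA fix, 0.1% SRB stain, A560 total protein. Gain/loss fitted bidirectionally vs DMSO control.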
# [16] = read-out: Macrophage colony-stimulating factor (MCSF), CSF1 (gene 1435); experiment: BSK_hDFCGF_MCSF: BioMAP Diversity Plus: hDFCGF Assay for Macrophage colony-stimulating factor (MCSF) Biomarker Activity (AID 2283060); conditions: primary human foreskin fibroblasts; actives raise or lower the signal
# How it was run: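 Human foreskin fibroblast primary cultures; M-CSF measured by ELISA 24 hours after chemical dosing. Bidirectional fitting relative to DMSO, with overt cytotoxicity tracked by parallel SRB total-protein staining (0.1% SRB, 10% TCA fixation, 560 nm).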
# [17] = BSK_hDFCGF_SRB: Viability Assessment in the BioMAP Diversity Plus: hDFCGF Assay (AID 2283061); conditions: primary human foreskin fibroblasts;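 note: cells exposed to compound for 24 h before the read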
# How it was run: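 Human foreskin fibroblasts in 96-well plates were treated 24 h. Total protein was measured by 0.1% SRB staining after 10% TCA fixation, read at 560 nm. Data were fitted bidirectionally against DMSO.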
# [18] = read-out: TIMP metallopeptidase inhibitor 1 (TIMP1), TIMP1 (gene 7076); experiment: BSK_hDFCGF_TIMP1: BioMAP Diversity Plus: hDFCGF Assay for TIMP metallopeptidase inhibitor 1 (TIMP1) Biomarker Activity (AID 2283062); conditions: primary human foreskin fibroblasts; actives raise or lower the signal
# How it was run: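 Human foreskin fibroblast primary cultures dosed for 24 h; secreted/surface TIMP-1 quantified by ELISA. Bidirectional curve fitting against DMSO baseline; cytotoxicity tracked in parallel cultures by SRB total-protein staining.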
# [19] = read-out: Monokine induced gamma interferon (MIG), CXCL9 (gene 4283); experiment: BSK_hDFCGF_MIG: BioMAP Diversity Plus: hDFCGF Assay for Monokine induced gamma interferon (MIG) Biomarker Activity (AID 2283063); conditions: primary human foreskin fibroblasts; actives raise or lower the signal
# How it was run: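 MIG/CXCL9 measured by ELISA 24 h after dosing primary human skin fibroblasts. Activity fitted in both directions against DMSO controls. Cytotoxicity was checked in parallel cultures by SRB staining read at 560 nm.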
# [20] = read-out: Matrix Metallopeptidase 1 (MMP1), MMP1 (gene 4312); experiment: BSK_hDFCGF_MMP1: BioMAP Diversity Plus: hDFCGF Assay for Matrix Metallopeptidase 1 (MMP1) Biomarker Activity (AID 2283064); conditions: primary human foreskin fibroblasts; actives raise or lower the signal
# How it was run: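 hDFCGF primary fibroblasts (human foreskin); chemical added; 24 h; MMP1 by ELISA; bidirectional fit vs DMSO.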
smiles,measurement,setting,value
CCC(C)(C)c1ccc(O)c(C(C)(C)CC)c1,AC50,[1],33.8 µM (active)
same,AC50,[2],34.6 µM (active)
same,AC50,[3],14.3 µM (active)
same,AC50,[4],35.8 µM (active)
same,AC50,[5],30 µM (active)
same,AC50,[6],13 µM (active)
same,AC50,[7],33.8 µM (active)
same,AC50,[8],11.4 µM (active)
same,AC50,[9],6.49 µM (active)
same,AC50,[10],31.4 µM (active)
same,AC50,[11],12.2 µM (active)
same,AC50,[12],7.28 µM (active)
same,outcome,[13],inactive
same,AC50,[14],10.4 µM (active)
same,AC50,[15],9.6 µM (active)
same,AC50,[16],8.2 µM (active)
same,AC50,[17],11.3 µM (active)
same,AC50,[18],8.53 µM (active)
same,AC50,[19],8.09 µM (active)
same,AC50,[20],10.7 µM (active)
COC(=O)c1sccc1S(=O)(=O)NC(=O)Nc1nc(C)nc(OC)n1,outcome,[1],inactive
same,outcome,[2],inactive
same,outcome,[3],inactive
same,outcome,[4],inactive
same,outcome,[5],inactive
same,outcome,[6],inactive
same,outcome,[7],inactive
same,outcome,[8],inactive
same,outcome,[9],inactive
same,outcome,[10],inactive
same,outcome,[11],inactive
same,outcome,[12],inactive
same,outcome,[13],inactive
same,outcome,[14],inactive
same,outcome,[15],inactive
same,outcome,[16],inactive
same,outcome,[17],inactive
same,outcome,[18],inactive
same,outcome,[19],inactive
same,outcome,[20],inactive
CCOC(=O)/C=C(C)/C=C/C[C@@H](C)CCCC(C)C,AC50,[1],27.2 µM (active)
same,AC50,[2],31.9 µM (active)
same,AC50,[3],29 µM (active)
same,AC50,[4],30 µM (active)
same,AC50,[5],33.1 µM (active)
same,AC50,[6],31 µM (active)
same,AC50,[7],35.8 µM (active)
same,AC50,[8],20 µM (active)
same,AC50,[9],31.4 µM (active)
same,AC50,[10],30.9 µM (active)
same,AC50,[11],20 µM (active)
same,AC50,[12],8.64 µM (active)
same,outcome,[13],inactive
same,outcome,[14],inactive
same,AC50,[15],9.55 µM (active)
same,AC50,[16],20 µM (active)
same,AC50,[17],25.1 µM (active)
same,AC50,[18],26.6 µM (active)
same,AC50,[19],33.2 µM (active)
same,AC50,[20],32.4 µM (active)
C[C@]12CCC(=O)C[C@@H]1CC[C@@H]1[C@@H]2CC[C@]2(C)[C@@H](O)CC[C@@H]12,outcome,[1],inactive
same,outcome,[2],inactive
same,outcome,[3],inactive
same,outcome,[4],inactive
same,outcome,[5],inactive
same,outcome,[6],inactive
same,outcome,[7],inactive
same,outcome,[8],inactive
same,outcome,[9],inactive
same,outcome,[10],inactive
same,outcome,[11],inactive
same,outcome,[12],inactive
same,outcome,[13],inactive
same,outcome,[14],inactive
same,outcome,[15],inactive
same,outcome,[16],inactive
same,outcome,[17],inactive
same,outcome,[18],inactive
same,outcome,[19],inactive
same,outcome,[20],inactive
O=[N+]([O-])c1ccc(O)c([N+](=O)[O-])c1,outcome,[1],inactive
same,outcome,[2],inactive
same,outcome,[3],inactive
same,outcome,[4],inactive
same,outcome,[5],inactive
same,outcome,[6],inactive
same,outcome,[7],inactive
same,outcome,[8],inactive
same,outcome,[9],inactive
same,outcome,[10],inactive
same,outcome,[11],inactive
same,outcome,[12],inactive
same,outcome,[13],inactive
same,outcome,[14],inactive
same,outcome,[15],inactive
same,outcome,[16],inactive
same,outcome,[17],inactive
same,outcome,[18],inactive
same,outcome,[19],inactive
same,outcome,[20],inactive
